The results in this text go back to ChEMBL document CHEMBL4513216, “Probing the Open Global Health Chemical Diversity Library for Multistage-Active Starting Points for Next-Generation Antimalarials” (ACS Infect Dis, 2020).

Each structure is given as a SMILES string. The whole screen tested about 69,000 compounds, of which about 8,600 (12%) showed an effect of 50% or more. This is one part of a sample in which strong results are shown more often than they occur.

The test deals with Plasmodium berghei. Nature of the test: Screen against P. berghei liver stage (PbLuc), transformed with Luciferase, at 10uM. Particulars: tested at 10 uM. The format is functional, HepG2.
For the compound `O=C1OC2(CCN(C(=O)C3NCCc4[nH]cnc43)CC2)c2ccccc21` (stereo unspecified), the INHIBITION worked out at 23.5%.
The result for `COc1cccc(OCC(=O)N2CCCSCC2CN2CCOCC2)c1` (stereo unspecified) reads 44.9%.
The result for `COc1ccc(C(=O)O)cc1-c1cccc2c1CCNC2` reads 21.2%.
Consider `CC(=O)N1CCC2(CC1)CCN(C(=O)c1cccc(C(F)(F)F)c1)C2`, for which the INHIBITION is reported as 55.5%.
On to `N#Cc1cccc(C(=O)N2CCC(Nc3cccnn3)CC2)c1`, for which the INHIBITION is 15.5%.
With `O=C(CCn1cnnn1)N1CCCC(CO)(CCc2ccccc2)C1` (stereo unspecified) the figure was 39.8%; with `Cc1cc(S(=O)(=O)NC(C)(C)CN)c(F)cc1F`, 37.6%.
The result for `CNc1cccc(CC2COCCN(C(=O)c3cnn(C)c3)C2)n1` (stereo unspecified) reads 27.15%; that for `CCCNCc1ccc(-c2ccnc3[nH]ccc23)cc1`, 78.8%.
With `CCc1nsc(N2CCN(C(=O)COc3ccccc3)CC2)n1` the figure was -39.2%; with `CCc1nc(CC)n(CC(=O)NCc2ccccc2C)n1`, 37.6%; with `Cn1cc(NC(=O)c2cccc(-n3cnnn3)c2)cn1`, 53.7%.
For `CN(Cc1ccco1)C[C@@H]1OC[C@H]2CN(Cc3nccs3)CC[C@H]21`, the INHIBITION worked out at -46.8%.
With `Cc1cc(CNc2cccc(C(=O)N(C)c3ccccc3)c2)no1` the figure was 45%.
The result for `CC(C)c1nn(C)c(Cl)c1CNCc1ccc2c(c1)OCO2` reads 27.8%; that for `COC(=O)Cn1c(=O)[nH]c2cn(-c3ccc(Cl)cc3)c(=O)n21`, 0.547%; that for `CN(C)CCN1CCc2c(nnn2C)C1COCc1ccccc1` (stereo unspecified), -4.98%.
Take `CC(C)(C)c1cnc(CN2CCCCC2Cn2cccn2)o1` (stereo unspecified): the INHIBITION turned out to be 14.4%.
Take `CO[C@H]1CCN(Cc2cccs2)[C@@H]2CN(Cc3ccncc3)C[C@H]12`: the INHIBITION was 61.3%.
For the compound `Cc1cc(-c2cc(N)c(=O)n(CC(=O)N3CCCC(C)C3)n2)c(C)o1` (stereo unspecified), the INHIBITION is reported as 22.35%.
`CC(=O)N1CCC(c2cncc(N3CCCC(O)C3)n2)CC1` (stereo unspecified): the INHIBITION is -6.73%.
With `Cc1ccc(NC2CCN(C(=O)COC3CCCCC3)CC2)nn1` the figure was -7.81%; with `CCN(CC)C(=O)c1cc(C2CCCN2C)ccn1` (stereo unspecified), 47.2%; with `CCN(CC)C(=O)CSc1nc2nc(C)ccc2o1`, -4.76%.
With `c1ccc(CN2CCC3(COCc4cnc(NCC5CC5)nc43)C2)cc1` (stereo unspecified), the INHIBITION came to 43.9%.
The result for `COc1ncccc1CNC(=O)N(Cc1ccc(F)cc1F)C1CC1` reads 48.2%; that for `Cc1cc(C(F)(F)F)nn1CCCNC(=O)C1CCCO1` (stereo unspecified), 60.4%.
With `CC(C)OCCC(=O)NCCc1csc(N2CCCC2)n1` the figure was 48.3%; with `COc1ccccc1CNC(=O)CN(C)C(C)c1nccs1` (stereo unspecified), -45.6%.
With `Cc1ccnn1CCNC(=O)c1cnc(N(C)C)nc1` the figure was -43.452%.
Consider `COCCn1ccc(NC(=O)Nc2cccnc2)n1`, for which the INHIBITION amounted to 25.3%.
The result for `Cc1ccc(C(=O)N2CCC3(CCC(=O)N(CC(N)=O)C3)CC2)cc1` reads 36.8%.
On to `CO[C@H]1CN(C(=O)c2cccc(C)n2)CC[C@@]12CCCO2`, for which the INHIBITION was found to be 21.7%.
The result for `NC(=O)C1CCN(C(=O)CCCc2nnc(-c3ccccc3)o2)CC1` reads 33.7%.
The result for `Cc1cc(C)nc(C2CCN(C(=O)c3c(C)noc3C)C2)n1` (stereo unspecified) reads -8.12%; that for `COc1cc(CN2CCN(c3cccc(OC)c3)C(=O)C2)cc(OC)c1`, 58.5%; that for `Cc1cc(=O)n(C)cc1NC(=O)Cc1cccc(F)c1`, 25.1%.
The result for `Cc1cnn(CC2CN(CC(=O)N(C)c3nccs3)CCO2)c1` (stereo unspecified) reads 11.8%; that for `CC(C)CN1C(=O)CC[C@H]2CN(C(=O)Cn3ccccc3=O)CC[C@H]21`, 45.8%; that for `CCN1CCN(C(C)CNC(=O)Nc2nnc(C)s2)CC1` (stereo unspecified), 34.6%.
For the compound `COc1ccc(C(=O)N2CCCS2(=O)=O)cc1OC`, the INHIBITION is listed as 5.03%.
With `Cc1nc(C(C)C)sc1C(=O)NCCn1nc2ccccn2c1=O` the figure was -22.5%; with `COCCN1CCC2(CC1)CC(NC(=O)CN(C)C)c1ccccc1O2` (stereo unspecified), 54.3%; with `CC(=O)c1cccc(NC(=O)Cn2cc(-c3ccccc3)ncc2=O)c1`, 17%.
Take `CC(C)c1ncncc1C(=O)N1CCN(Cc2cscn2)CC1`: the INHIBITION is given as 49.3%.
For the compound `CC(C)NC(=O)CCNC(=O)CCc1cc(Cl)cs1`, the INHIBITION was 62.8%.
With `O=C(O)[C@]12CCCN(Cc3ccsc3)C[C@H]1CN(c1ncccn1)C2` the figure was -10.3%.
Regarding `Cc1ccc(NCc2cc(C#N)ccc2F)cc1-n1nnnc1C`, the INHIBITION is given as -3.83%.
With `Cc1cccc(CN2C(=O)CC[C@@H]3[C@H]2CCN3Cc2ccc(C)s2)n1` the figure was 33.5%.
The result for `Cc1cnc(C(=O)N2C[C@@H]3CN(CC4CCCC4)CCO[C@@H]3C2)cn1` reads 13.6%; that for `CC(CN1CCCCCC1)NCc1cc(-c2ccco2)on1` (stereo unspecified), 59.5%.
The result for `c1cncc(COC2COC3(CCN(c4cnccn4)CC3)C2)c1` (stereo unspecified) reads 60%; that for `O=C(c1ncncc1Cl)N1CCC2(CCCC2)CC1`, 43.1%.
With `Cc1cncc(C(=O)N2Cc3ccccc3C3(CCN(C)CC3)C2)c1`, the INHIBITION came to 39.2%.
Consider `COc1ccccc1CNC(=O)c1[nH]ncc1Cl`, for which the INHIBITION was 46.6%.
On to `COCCCS(=O)(=O)N(Cc1cccc(C)c1)Cc1ccccn1`, for which the INHIBITION is 4.13%.
With `CS(=O)(=O)c1ccccc1NC(=O)N[C@@H]1c2ccccc2C[C@@H]1O` the figure was 35%; with `COCC(=O)N1Cc2nccn2CC(Cn2ncccc2=O)C1` (stereo unspecified), 19.4%.
As to `Cc1ccc(C(=O)N2CC[C@H]3[C@@H]2CCC(=O)N3c2cccnc2)o1`, the INHIBITION was 23.1%.
With `Cn1cnnc1SCc1cc2c(cc1Br)OCO2` the figure was 49%.
The result for `COC(=O)C(NC(=O)CCc1ccco1)c1cc(F)ccc1F` (stereo unspecified) reads -4.16%; that for `O=C(Cc1ccncc1)N1CCC2(CC1)CC(c1ccccc1)CO2` (stereo unspecified), 95.5%.
In the case of `CCN(CC)C(=O)CN(C)C1CCc2ccccc21` (stereo unspecified), the INHIBITION worked out at 53.5%.
With `O=C(CCN1CCCCO1)NC1CCCN(CC2CCCCC2)C1` (stereo unspecified) the figure was 11.2%; with `CCc1csc(CNCC(=O)Nc2ccc(Cl)c(C)c2)n1`, 49%.
With `CCC[C@H]1CN(Cc2nccn2C)C[C@@H]1NC(=O)C1(COC)CCC1` the figure was 31.2%; with `Cc1nc(-c2ccc(CO)cc2)cc(C2CCNCC2)n1`, 23.9%.
With `Cc1cccc(CN2CC3(CCN(C4CCOC4)CC3)OCC2=O)n1` (stereo unspecified) the figure was 5.56%; with `Cc1nn(C)cc1-c1ccnc(NCCN)n1`, 59.4%.
For the compound `CCc1nnsc1-c1nc(C(C)C)nn1-c1ccc2c(c1)OCO2`, the INHIBITION is 12.4%.
The result for `Cn1cc(CN2CC[C@H]3OCC[C@@H](C(=O)NC4CCCC4)[C@@H]3C2)cn1` reads 10%; that for `O=C(c1nc2sccn2c1-c1ncc[nH]1)N1CCCCC1`, 50.2%; that for `CSCCc1c(-c2ccccc2)ncn1CC(C)(C)N1CCCC1`, 26.7%.
On to `Cc1nc(O)ccc1C(=O)NCc1ncccc1F`, for which the INHIBITION amounted to 12.6%.
With `CS(=O)(=O)N1CC(=O)N(CCCc2ccccc2)CC(O)C1` (stereo unspecified) the figure was 42.7%; with `CC(=O)N1CCC(Cc2cnc(-n3ccnc3)cn2)CC1`, 17.1%.
Take `CC(=O)N1CC(=O)N(c2cnn(C)c2)CC12CCN(Cc1cccs1)C2` (stereo unspecified): the INHIBITION is recorded as 6.27%.
On to `COc1cccn(CC(=O)N2CCCC3(CCOCC3)C2)c1=O`, for which the INHIBITION amounted to 40.9%.
The result for `O=C1CC[C@H]2[C@H](CCN2C(=O)N2CCCC2)N1Cc1ccncc1` reads 41.2%; that for `O=C(NCCOc1ccc(Cl)cn1)Nc1cccnc1`, -24.7%.
With `CC(=O)c1ccccc1-c1nc(CC2CCN(C)CC2)no1` the figure was 24.7%; with `Cc1cc(=O)c2ccccc2n1CC1CCNC1` (stereo unspecified), 12.8%.
Consider `O=C1C(N2CCOCC2)CCCN1Cc1cccc(C(F)(F)F)c1` (stereo unspecified), for which the INHIBITION is recorded as 50.8%.
The result for `COc1ccccc1N1CCN(C(=O)Cn2nc(C)c(Cl)c2C)CC1` reads -29.2%; that for `Cc1cc(C(=O)N2CCC3(CC2)COCCN(c2cccnc2)C3)[nH]n1`, 24.6%.
With `Cc1ccoc1C(=O)N1CCO[C@H]2[C@H](OCC3CCOCC3)CC[C@@H]21` the figure was -0.182%; with `CC(C)NC(=O)N1CCc2ncc(CN3CCOCC3)n2CC1`, 21.6%; with `COc1ccc(C(N)=O)cc1NCc1ncc(-c2cccs2)o1`, 69.7%.
Regarding `CN(C(=O)c1ccc2c(c1)nc(N1CC[C@H](O)C1)n2C)C1CCSCC1`, the INHIBITION was -1.04%.
The result for `Fc1cc(CN2CCOC3(CCOCC3)C2)ccc1Cl` reads -27.8%.
With `O=C(NCCCn1ccnc1)N1CCN(c2cccs2)CC1` the figure was 12.2%; with `O=C1CCCN1CCCNCc1cc(O)c2cccc(Cl)c2n1`, -13.4%; with `O=C(NCc1nnc2n1CCCC2)c1cn(-c2ccccc2)nn1`, 36.4%.
The result for `Cc1ccc(C(C)N(C)CCS(=O)(=O)CCC(N)=O)cc1` (stereo unspecified) reads 56.3%; that for `O=C(CN1CC(c2ccccc2)CC1=O)NCc1cc2n(n1)CCNC2` (stereo unspecified), 17.3%.
For the compound `CC(C)c1cnc(CN2CCCC(c3cc(C(N)=O)[nH]n3)C2)o1` (stereo unspecified), the INHIBITION stood at -0.113%.
With `Cc1cc(C)n(CC2CCCCN2CC(=O)Nc2nccs2)n1` (stereo unspecified) the figure was 77.6%.
The result for `Cc1cc(F)ccc1N1CCC(N2C[C@@H](C)[C@@](C)(O)C2)CC1` reads 54.4%; that for `O=C(Nc1cccc(F)c1)NC1CCN(Cc2ccncc2)CC1`, 45.4%.
With `CNC(=O)[C@@H]1C[C@@H](N)CN1c1nc(N2CCCC2)nc(C)c1C` the figure was 45.3%; with `CCNC(=O)[C@@H]1C[C@H](N)CN1Cc1ccc(-c2ccccc2C#N)o1`, 47.1%.
Take `CNC(=O)CCOC(=O)c1cccc(-n2cccn2)c1`: the INHIBITION was found to be 77.7%.
The result for `O=C(C[S+]([O-])Cc1cccc(C(F)(F)F)c1)NC1CCCC1` (stereo unspecified) reads 21.9%.
The result for `CC(C)c1nccc(C2(c3ccccc3Cl)CCNCC2)n1` reads 20.2%.
With `Cc1cccc(Nc2nccnc2C2CCCN2CC(=O)N(C)C)n1` (stereo unspecified) the figure was 46.1%.
In the case of `NC(=O)c1cc2c(nc1Oc1ccc(CN3CCCC3)cc1F)CCC2`, the INHIBITION turned out to be 67%.
